Shiga toxin inh: A qHTS for Small Molecule Inhibitors of Shiga Toxin; Vero cells, Shiga toxin protein synthesis inhibition reporter; inhibition, % at 38.7 µM; actives 9.2% (n = 290,000); AID 2315, 2010; in the data active means inhibition mostly above about 28%, no sharp cut-off; inactive means mostly below about 43%
SARS PLpro yeast: qHTS of Yeast-based Assay for SARS-CoV PLP. Potency, µM (titrated, usually from 32.9 µM), actives largely listed as activators. actives 0.19% (n = 330,000). S. cerevisiae expressing SARS-CoV PLpro, growth rescue; calls by dose curve; further: nearly all actives have a fitted effect of over 55% in size
Pf growth 48h: Primary qHTS for delayed death inhibitors of the malarial parasite plastid, 48 hour incubation; P. falciparum luciferase growth in erythrocytes, 48 h; Potency, µM (top dose mostly 28.7 µM), usual class: inhibitors; actives 5.9% (n = 310,000)
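Luminescence readout; reporter = integrated firefly luciferase in P. falciparum. RBC culture at 2% hematocrit, 0.1% parasitemia final, 37 C/5% CO2; decreased signal taken as growth inhibition.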
CHX counter: Cycloheximide Counterscreen for Small Molecule Inhibitors of Shiga Toxin; actives 12% (n = 300,000); AID 2314, 2010; cell reporter, cycloheximide protein synthesis inhibition counterscreen; max response, %; in the data active means max response mostly above about 13%, no sharp cut-off; inactive means mostly below about 14%; further: read at 38.3 µM for the half of the compounds with a filed dose
Pf growth 96h: Primary qHTS for delayed death inhibitors of the malarial parasite plastid, 96 hour incubation; P. falciparum luciferase reporter growth, 96 h; Potency, µM (series often up to 28.7 µM), hits mostly inhibitors; actives 6.9% (n = 320,000)
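Plates of compound plus infected erythrocytes (2% hematocrit, 0.05% parasitemia final) incubate 96 hours, 37 C, 5% CO2. Detection reagent added; reduced luminescence from the parasites' luciferase reporter flags inhibition.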
AMA1-RON2 inh: qHTS for Inhibitors of AMA1-RON; Towards Development of Antimalarial Drug Lead: Primary Screen. Plasmodium falciparum AMA1 (3D7) - RON2 peptide interaction. AlphaScreen AMA1-biotinylated RON2 peptide binding. Potency, µM (series often up to 58.2 µM), usual class: inhibitors. actives 0.2% (n = 360,000). AID 720542, 2013; further: nearly all actives have a fitted effect of over 45% in size
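AMA1 (3D7) with his tag at 25 nM final met compounds first, then biotinylated RON2 peptide at 25 nM; detection used donor plus acceptor beads, 10 µg/mL apiece, read by AlphaScreen after 30 min at room temperature.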
Of the large screens only hits and unclear results are named; the others gave an inactive call; ! = not active in a repeat. In the library only some 19% were active in any assay of this set; here they are far more common. Unless noted, the call rests on the fitted dose curve; in most records, active means well fitted curve in the direction sought with a large enough effect; inconclusive means small, poorly fitted or top-dose-only effect, or another doubt; inactive means no such curve, though single readings can be large; an effect the other way counts as inactive or inconclusive.

COc1ccc(CCC2(C)NC(=O)N(C(C)C(=O)N3c4ccccc4CC3C)C2=O)cc1 (centres undefined)	Pf growth 48h 13µM, Pf growth 96h inconclusive (no result: Shiga toxin inh, CHX counter)
CCOc1ccccc1/C=C(\NC(=O)c1ccccc1)C(=O)NCCC(=O)O	Shiga toxin inh 43
CCCCNC(=O)c1cn(CC)c2cc(N3CCN(C)CC3)c(F)cc2c1=O	Pf growth 48h inconclusive, Pf growth 96h inconclusive
CC1CC(C)CN(CCCNC(=O)CN2C(=O)CSc3ccc(S(=O)(=O)N4CCCCC4)cc32)C1 (centres undefined)	Pf growth 48h inconclusive
O=C(CCNC(=O)OCc1ccccc1)NC1CCCCC1	Pf growth 96h 3.7µM
CN(C(=O)CCN1C(=O)/C(=C/c2ccccc2)SC1=S)C1CCS(=O)(=O)C1 (centres undefined)	Pf growth 48h inconclusive, Pf growth 96h 2.62µM
NC1=NC[C@H](Cc2ccc(O)cc2)N1CCc1cc(C(F)(F)F)cc(C(F)(F)F)c1	Pf growth 48h 5.2µM, CHX counter 19, Pf growth 96h 2.1µM
O=C1CC(/C=C/c2ccncc2)=Nc2ccccc2N1	CHX counter 30.5, Pf growth 96h inconclusive
CCCn1c(N)c(C(=O)CSc2nnc(-c3cccs3)n2C2CC2)c(=O)[nH]c1=O	none (no result: Shiga toxin inh, Pf growth 48h, CHX counter, Pf growth 96h)
CCn1c(=S)sc2c(=O)n(CC(=O)Nc3ccc(C(C)=O)cc3)c(C)nc21	none
c1ccc(CSc2ncnc3c2oc2ccccc23)cc1	none (no result: Shiga toxin inh, SARS PLpro yeast, Pf growth 48h, CHX counter, Pf growth 96h)
CC1CN(CC(=O)Nc2nc3ccccc3s2)CC(C)O1 (centres undefined)	CHX counter 11.8, Pf growth 96h inconclusive
CC(C)(C)Cc1c(-c2ccc(Br)cc2)nc2ccc(Cl)cn12	none (no result: Shiga toxin inh, SARS PLpro yeast, Pf growth 48h, CHX counter, Pf growth 96h)
CCCNC(=O)c1ccccc1NC(=O)c1ccccc1N(C)S(=O)(=O)c1ccc(C)cc1	Pf growth 48h 8.3µM
Cc1ccc(S(=O)(=O)N(CC(O)CN(C)C)c2ccccc2)cc1 (centres undefined)	Pf growth 96h 2.6µM
CC(C)OC(=O)C1C2C=CC3(CN(C(C)c4ccc(Br)cc4)C(=O)C13)O2 (centres undefined)	Pf growth 96h 10µM (no result: Pf growth 48h)
COc1cc(-c2nnc(SCC(=O)N3CCOCC3)o2)cc(OC)c1OC	Pf growth 96h inconclusive
Cc1cnn(-c2cc(N/N=C/c3ccccc3Cl)ncn2)c1	none
COc1ccccc1NC(=O)Nc1ccc(F)c(F)c1	Shiga toxin inh 80.9, Pf growth 48h inconclusive, CHX counter 66.2
CCOc1ccc2[nH]c3c(NCCN(C)C)ncnc3c2c1	Pf growth 48h 2.33µM, Pf growth 96h 2.08µM (no result: AMA1-RON2 inh)
COc1ccc(CCC(=O)Nc2cccc(S(=O)(=O)N3CCCC3)c2)cc1OC	Pf growth 48h inconclusive, Pf growth 96h inconclusive (no result: Shiga toxin inh, CHX counter)
CCOc1ccc(NC(=S)N2CCC(NC(=O)c3ccccc3C)CC2)cc1	none
CC(C)(C)c1nc2sc3c(c2c(=O)o1)CCCC3	none (no result: Pf growth 48h)
COc1ccc(-n2nc(C(=O)NCC(=O)N3CCCCC3)c3ccccc3c2=O)cc1	none
Cc1ccc2nc(N3CCN(S(=O)(=O)c4ccc(C)c(Cl)c4)CC3)c(C#N)cc2c1	Pf growth 96h inconclusive (no result: Pf growth 48h)
CCC(C)NC(=S)Nc1ccc(C(=O)OC)cc1 (centres undefined)	Shiga toxin inh 56.1, CHX counter 25.8, Pf growth 96h inconclusive
CC(C)c1nnc(SCC(=O)Nc2ccc3c(c2)OCO3)n1C	none
Cc1cccc(NC(=O)c2c(-c3ccccc3)noc2C)n1	Pf growth 96h inconclusive
O=C1/C(=C/c2cccs2)COc2ccccc21	Shiga toxin inh 93, CHX counter 34
CSc1ccccc1OCc1cc(C(=O)NCc2cccc(C)n2)no1	Shiga toxin inh 99, CHX counter 80, Pf growth 96h 4.1µM
CN(/N=C/c1ccc(O)cc1O)c1nc(-c2ccccc2)cc(-c2ccccc2)n1	Pf growth 48h 9.28µM, Pf growth 96h 5.22µM
CCOC(=O)c1ccc(NCCc2ccc(OC)c(OC)c2)c(N)c1	Pf growth 48h 9.3µM, Pf growth 96h inconclusive, AMA1-RON2 inh inconclusive
Cc1nc(C)c(-c2ccc(SCC(=O)Nc3ccc(C)c(Cl)c3)nn2)s1	none
CCOC(=O)c1oc2nc(C)c3c(c2c1N)CC(C)(C)OC3	none
Cc1nn2c(NCCN3CCOCC3)c3c(nc2c1-c1ccccc1)CCCC3	Pf growth 48h inconclusive, Pf growth 96h 13.1µM
C=CCOC(=O)N1CCN(c2cccc(C(F)(F)F)c2)CC1	none
Cc1ccc(-c2noc(CCCC(=O)N3CCOCC3)n2)cc1	none
CC(C)[C@H](NS(=O)(=O)c1ccc2c(c1)OCCO2)C(=O)OCC(=O)Nc1ccccc1	CHX counter 14
CC1CCN(c2ccccc2NC(=O)c2ccc([N+](=O)[O-])o2)CC1	Pf growth 48h inconclusive
O=C(CNCCc1ccc(F)cc1)Nc1cc(F)ccc1F	none (no result: Pf growth 48h)
CN(C)CCCCCCCCCCC(=O)/C=N/O	none (no result: Shiga toxin inh, SARS PLpro yeast, Pf growth 48h, CHX counter, Pf growth 96h)
O=C(COC(=O)c1cc(Cl)ccc1O)Nc1ccc2c(c1)OCCO2	none (no result: Shiga toxin inh, CHX counter)
Cc1ccc(NC(=O)COC(=O)C2CCC(=O)N2)c([N+](=O)[O-])c1 (centres undefined)	none
O=C(NCCNC(=O)c1ccccc1Br)c1cccnc1	Pf growth 96h inconclusive
CC(C)c1ccc(S(=O)(=O)N2CCN(C(=O)[C@@H]3CCCN3C(=O)c3cccs3)CC2)cc1	none (no result: Shiga toxin inh, CHX counter)
Cc1cccc(C(=O)N=c2c(C#N)cc3c(=O)n4cccc(C)c4nc3n2Cc2ccco2)c1	Pf growth 96h 13µM, AMA1-RON2 inh inconclusive (no result: Pf growth 48h)
COc1cccc(CC(=O)Nc2ccc3c(c2)CCC3)c1	none
CCOC(=O)Cn1cc(/C=C(\C#N)C(=O)N2CCOCC2)c2ccccc21	Shiga toxin inh 74, CHX counter 10
C/C(=N\NC(=O)c1cccc(Br)c1)c1ccccn1	Shiga toxin inh 87, SARS PLpro yeast inconclusive, Pf growth 48h 0.74µM, CHX counter 27
O=C(NCc1ccco1)Nc1ccc(Br)cc1Cl	Shiga toxin inh 87.2, CHX counter 48.0
Cc1cc(C)c(CC(=O)c2ccccc2)c(C)c1	none (no result: Shiga toxin inh, SARS PLpro yeast, Pf growth 48h, CHX counter, Pf growth 96h)
CCOC(=O)Cc1csc(NC(=O)CC(C)(C)C)n1	Shiga toxin inh 122, CHX counter 32
COc1ccccc1C(=O)C1CCCN(C(=O)CN2CCCCC2=O)C1 (centres undefined)	CHX counter 19, Pf growth 96h inconclusive
O=C(/C=N/O)Nc1ccc2sc3ccccc3c2c1	Shiga toxin inh 71, CHX counter 54
COc1ccc2nc(NC(=O)CNS(=O)(=O)c3cccs3)sc2c1	none (no result: Pf growth 48h)
COCCNC(=S)Nc1ccc(N2CCCCC2)cc1	none
